Inconclusive results are not listed. The source made the active and inactive calls. The call rests on the fitted dose curve; in most records, active means well fitted cell-killing curve with a large enough effect; inconclusive means small, poorly fitted or top-dose-only effect, or effect the other way; inactive means flat fitted curve, though single readings scatter. Where a SMILES comes first, the peptide text is derived from it. [ ]: non-standard residue; d: D form. Hyp = O=C(O)[CH]1C[CH](O)CN1; Phe(ol) = N[CH](CO)Cc1ccccc1; Iva = CC[C](C)(N)C(=O)O; Aib = CC(C)(N)C(=O)O
How the values were obtained:
Assay in all cases: Primary qHTS to identify gynecologic anti-cancer compounds using libraries of approved drugs and bioactive compounds (AID 1345084); further: nearly all actives have a fitted effect of over 55% in size
[1] = system: C33A; details: Gynecologic cancer cell panel viability, ATPlite luminescence, 48 h; series mostly up to 57.5 µM
Procedure, shortened: (§1)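 Cells, 1,000 per well, were allowed to settle for 16 h at 37 C before compound addition. Five concentrations were tested for 48 h, and viability was read by ATPlite luminescence after 15 min at room temperature.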

[2] = system: CAOV3; details: Gynecologic cancer cell panel viability, ATPlite luminescence, 48 h; series mostly up to 57.5 µM
Procedure, shortened: as §1

[3] = system: CASKI; details: Gynecologic cancer cell panel viability, ATPlite luminescence, 48 h; series mostly up to 57.5 µM
Procedure, shortened: as §1

[4] = system: Es-2; details: Gynecologic cancer cell panel viability, ATPlite luminescence, 48 h; series mostly up to 57.5 µM
Procedure, shortened: as §1

[5] = system: HeLa; details: Gynecologic cancer cell panel viability, ATPlite luminescence, 48 h; series mostly up to 57.5 µM
Procedure, shortened: as §1

[6] = system: Hek293T; details: Gynecologic cancer cell panel viability, ATPlite luminescence, 48 h, control line for the selectivity index; series mostly up to 57.5 µM
Procedure, shortened: as §1

[7] = system: JEG-3; details: Gynecologic cancer cell panel viability, ATPlite luminescence, 48 h; series mostly up to 57.5 µM
Procedure, shortened: as §1

[8] = system: OV90; details: Gynecologic cancer cell panel viability, ATPlite luminescence, 48 h; series mostly up to 57.5 µM
Procedure, shortened: as §1

[9] = system: PA-1; details: Gynecologic cancer cell panel viability, ATPlite luminescence, 48 h; series mostly up to 57.5 µM
Procedure, shortened: as §1
On the % scale 0 is the no-effect control and ±100 the full control effect; potency means the concentration at half of the fitted maximal effect.

COc1ccc(S(=O)(=O)n2cnc3cc(C)c(C)cc32)cc1
inactive: Potency [1] | Potency [2] | Potency [3] | Potency [4] | Potency [5] | Potency [6] | Potency [7] | Potency [8]

CC1=C(C(=O)OC2CCCCC2)C(c2ccc([N+](=O)[O-])cc2)C2=C(CC(C)(C)CC2=O)N1 (stereo not drawn)
inactive: Potency [1] | Potency [2] | Potency [3] | Potency [4] | Potency [5] | Potency [6] | Potency [7] | Potency [8]

CCCOc1ccc(S(=O)(=O)N2CCN(CCO)CC2)cc1-c1nc2c(CCC)cn(CC)c2c(=O)[nH]1
inactive: Potency [1] | Potency [2] | Potency [3] | Potency [4] | Potency [5] | Potency [6] | Potency [7] | Potency [8]

CCC(C)(NC(=O)C(CCC(N)=O)NC(=O)C1CC(O)CN1C(=O)C(C)(C)NC(=O)C(C)(C)NC(=O)C(CC(C)C)NC(=O)CNC(=O)C(NC(=O)C(C)(C)NC(=O)C(C)(C)NC(=O)C(C)(C)NC(=O)C(Cc1ccccc1)NC(C)=O)C(C)C)C(=O)N1CC(O)CC1C(=O)NC(C)(C)C(=O)NC(CO)Cc1ccccc1 (stereo not drawn) (Ac-F[Aib][Aib][Aib]VGL[Aib][Aib][Hyp]Q[Iva][Hyp][Aib][Phe(ol)]; configuration not given here)
inactive: activity change, negative = cytotoxicity [1] -28.9% [at 6.55 µM] | activity change, negative = cytotoxicity [2] -2.26% [at 6.55 µM] | activity change, negative = cytotoxicity [3] -19.9% [at 6.55 µM] | activity change, negative = cytotoxicity [4] -0.689% [at 6.55 µM] | activity change, negative = cytotoxicity [5] -3.33% [at 6.55 µM] | activity change, negative = cytotoxicity [6] -7.78% [at 6.55 µM] | activity change, negative = cytotoxicity [7] -14.6% [at 6.55 µM] | activity change, negative = cytotoxicity [8] -17.1% [at 6.55 µM]

O=C(Nc1ccc(N(Cc2ccsc2)C(=O)Cn2nnc3ccccc32)cc1)C1CC1
inactive: Potency [1] | Potency [2] | Potency [3] | Potency [4] | Potency [5] | Potency [6] | Potency [7] | Potency [8]

CC(=O)O[C@@H]1[C@@H](OC(C)=O)[C@H](C)O[C@@H](O[C@H]2[C@@H]3C=CO[C@@H](O[C@@H]4O[C@H](CO)[C@@H](O)[C@H](O)[C@H]4O)[C@@H]3[C@@]3(CO)O[C@@H]23)[C@@H]1OC(=O)/C=C/c1ccccc1
inactive: Potency [1] | Potency [2] | Potency [3] | Potency [4] | Potency [5] | Potency [6] | Potency [7] | Potency [8]

COc1ccc(C2=NC(c3ccc(Cl)cc3)C(c3ccc(Cl)cc3)N2C(=O)N2CCNC(=O)C2)c(OC(C)C)c1 (stereo not drawn)
inactive: Potency [1] | Potency [2] | Potency [3] | Potency [4] | Potency [5] | Potency [6] | Potency [7] | Potency [8]

CNc1nc(Nc2ccc(C(=O)N3CCOCC3)cc2OC)nc2[nH]cc(Cl)c12
inactive: Potency [1] | Potency [2] | Potency [3] | Potency [4] | Potency [5] | Potency [6] | Potency [7] | Potency [8]

O=C(Nc1ccccc1)N1CCN(c2nc(-c3ccccc3)ns2)CC1
inactive: Potency [1] | Potency [2] | Potency [3] | Potency [4] | Potency [5] | Potency [6] | Potency [7] | Potency [8]

C[C@@H]1O[C@@H](O[C@H]2CC[C@@]3(C)C(CC[C@]4(C)C3CC=C3[C@@H]5CC(C)(C)CC[C@]5(C(=O)O[C@@H]5O[C@H](CO)[C@@H](O)[C@H](O)[C@H]5O)CC[C@]34C)[C@]2(C)CO)[C@H](O)[C@H](O[C@@H]2O[C@H](CO)[C@@H](O)[C@H](O)[C@H]2O)[C@H]1O (stereo partly drawn)
inactive: activity change, negative = cytotoxicity [1] -20.9% [at 11.6 µM] | activity change, negative = cytotoxicity [2] -0.291% [at 11.6 µM] | activity change, negative = cytotoxicity [3] -6.26% [at 11.6 µM] | activity change, negative = cytotoxicity [4] -0.79% [at 11.6 µM] | activity change, negative = cytotoxicity [5] -1.56% [at 11.6 µM] | activity change, negative = cytotoxicity [6] -6.15% [at 11.6 µM] | activity change, negative = cytotoxicity [7] -9.27% [at 11.6 µM] | activity change, negative = cytotoxicity [8] -0.517% [at 11.6 µM]

COc1ccc(CCc2nc3cc(-c4c(C)noc4C)ccc3n2CC(C)N2CCOCC2)cc1Cl (stereo not drawn)
inactive: Potency [1] | Potency [2] | Potency [3] | Potency [4] | Potency [5] | Potency [6] | Potency [7] | Potency [8]

O=C(O)CCc1nccc2c1[nH]c1ccccc12
inactive: Potency [1] | Potency [2] | Potency [3] | Potency [4] | Potency [5] | Potency [6] | Potency [7] | Potency [8]

O=C(NCc1cccs1)c1cc2nc(-c3ccco3)cc(C(F)(F)Cl)n2n1
inactive: Potency [1] | Potency [2] | Potency [3] | Potency [4] | Potency [5] | Potency [6] | Potency [7] | Potency [8]

C=C1C(=O)OC[C@@H]1C/C=C(\C)CC1CC(C)C(=O)O1 (stereo partly drawn)
inactive: Potency [1] | Potency [2] | Potency [3] | Potency [4] | Potency [5] | Potency [6] | Potency [7] | Potency [8]

C[C@H]1CC[C@@]2(OC1)O[C@H]1CC3[C@@H]4CC[C@@H]5C[C@@H](O[C@@H]6O[C@H](CO)[C@@H](O[C@@H]7O[C@@H](C)[C@H](O)[C@@H](O)[C@H]7O)[C@H](O)[C@H]6O[C@@H]6O[C@H](CO)[C@@H](O)[C@H](O)[C@H]6O)CC[C@]5(C)C4CC[C@]3(C)[C@H]1[C@@H]2C (stereo partly drawn)
inactive: activity change, negative = cytotoxicity [1] -15.7% [at 11.6 µM] | activity change, negative = cytotoxicity [2] -14.9% [at 11.6 µM] | activity change, negative = cytotoxicity [3] 2.17% [at 11.6 µM] | activity change, negative = cytotoxicity [4] 0.261% [at 11.6 µM] | activity change, negative = cytotoxicity [5] 24.8% [at 11.6 µM] | activity change, negative = cytotoxicity [6] -22.5% [at 11.6 µM] | activity change, negative = cytotoxicity [7] 3.99% [at 11.6 µM] | activity change, negative = cytotoxicity [8] -17.7% [at 11.6 µM]

C[C@@H]1O[C@@H](O[C@H]2[C@@H]3C=CO[C@@H](O[C@@H]4O[C@H](CO)[C@@H](O)[C@H](O)[C@H]4O)[C@@H]3[C@@]3(CO)O[C@@H]23)[C@H](O)[C@H](OC(=O)/C=C/c2ccccc2)[C@H]1O
inactive: Potency [1] | Potency [2] | Potency [3] | Potency [4] | Potency [5] | Potency [6] | Potency [7] | Potency [8]

COc1cc2ncc(-c3ccccc3)nc2cc1OC
inactive: Potency [1] | Potency [2] | Potency [3] | Potency [4] | Potency [6] | Potency [7] | Potency [8]
active: Potency [5] 3.55 µM

C/C=C(/C)C(=O)O[C@@H]1C[C@@H](OC(=O)CC(C)C)C2(C)C3C(=O)C=C(C)C2C3C1(C)C (stereo partly drawn)
inactive: Potency [1] | Potency [2] | Potency [3] | Potency [4] | Potency [5] | Potency [6] | Potency [7] | Potency [8]

O=C(NC[C@H]1CN(c2ccc(N3CCOCC3=O)cc2)C(=O)O1)c1ccc(Cl)s1
inactive: Potency [1] | Potency [2] | Potency [3] | Potency [4] | Potency [5] | Potency [6] | Potency [7] | Potency [8] | Potency [9]
